# Hits are enriched below; roughly 7.5% of the tested compounds scored in any of these assays.
# ELG1 genotox: inducers of genotoxicity in HEK293T ELG1-luciferase cells | HEK293T ELG1-luciferase reporter, luminescence, 16 h | Potency, µM (series often up to 46 µM), without a hit: at the highest dose activity change, positive = activation, actives largely listed as activators | actives 1.3% (n = 330,000) | AID 504466; note: % of control where 0% means no effect; nearly all actives have a fitted effect of over 60% in size
#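 Cells (2,000/well) expressing the ELG1-luciferase fusion are dosed by pin tool and kept 16 hr at 37 °C, 5% CO2. Signal comes from ONE-Glo luciferase reagent after 30 min at room temperature.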
# NPC1 prom act: activators of NPC1 promoter. Huh7 NPC1 promoter luciferase reporter, 24 h. Potency, µM (series often up to 9.22 µM), for inactives: at the top dose activation, actives largely listed as activators. actives 2.4% (n = 320,000); note: % of control where 0% means no effect; nearly all actives have a fitted effect of over 60% in size
#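 Luminescence from an NPC1 promoter-driven luciferase reporter in stably transfected Huh7 cells was measured after 24 h compound treatment at 37 °C, followed by 10 min ambient incubation with luciferase detection reagent.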
# SMN2 splice enh: enhancers of SMN2 splice variant expression; HEK293 SMN2-luciferase splicing reporter, luminescence, 30-36 h; Potency, µM (doses to about 46.1 µM), without a hit: at the top dose activity change, positive = activation, hits mostly activators; actives 2.8% (n = 210,000); note: % of control where 0% means no effect; nearly all actives have a fitted effect of over 55% in size
#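 HEK293 cells carry an SMN2 minigene-luciferase reporter in which exon 7 inclusion puts luciferase in frame. Cells were seeded at 2000 cells/well, attached for 10-12 hours, then exposed to compounds for 30-36 hours at 37C before ONE-Glo luminescence.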
# FLuc counter: counter-screen for miR-21 project: firefly luciferase inhibitors or activators; Potency, µM (series often up to 57.5 µM), for inactives: top-dose activity change, negative = inhibition, actives largely listed as inhibitors; purified FLuc, Km substrates, luminescence inhibition; P08659; actives 6.9% (n = 360,000);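 note: plate controls were vehicle for no effect and reference inhibitor for full effect; nearly all actives have a fitted effect of over 55% in size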
# Target sequence (P08659 whole entry, looked up): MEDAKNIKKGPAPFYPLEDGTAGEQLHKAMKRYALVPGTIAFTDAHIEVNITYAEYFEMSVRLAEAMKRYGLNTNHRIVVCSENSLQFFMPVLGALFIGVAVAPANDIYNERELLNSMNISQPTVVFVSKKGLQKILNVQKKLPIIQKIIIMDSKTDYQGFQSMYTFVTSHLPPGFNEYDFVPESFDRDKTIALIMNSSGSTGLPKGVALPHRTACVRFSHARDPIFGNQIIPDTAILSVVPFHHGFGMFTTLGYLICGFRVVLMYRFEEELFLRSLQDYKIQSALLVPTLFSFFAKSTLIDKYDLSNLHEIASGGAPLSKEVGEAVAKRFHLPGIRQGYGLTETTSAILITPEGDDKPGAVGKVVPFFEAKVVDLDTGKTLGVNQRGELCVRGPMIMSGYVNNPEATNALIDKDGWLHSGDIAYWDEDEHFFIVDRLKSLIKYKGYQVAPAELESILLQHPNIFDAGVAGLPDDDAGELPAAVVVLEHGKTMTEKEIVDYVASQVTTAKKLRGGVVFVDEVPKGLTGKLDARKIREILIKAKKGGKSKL
#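 Purified P. pyralis luciferase, 10 nM final, with Km-level 10 uM D-luciferin and 10 uM ATP in 50 mM Tris acetate pH 7.5, 10 mM Mg acetate, 0.01% Tween-20, 0.05% BSA; 6-point qHTS titration about 60 µM downward; luminescence read.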
# Rab9 prom act: activates the Rab9 promoter; Huh7 Rab9 promoter-luciferase reporter, luminescence, 24 h; Potency, µM (doses to about 9.22 µM), inactives show at the top dose activation, negative = inhibition, hits mostly activators; actives 2.8% (n = 320,000); note: % of control where 0% means no effect; nearly all actives have a fitted effect of over 60% in size
#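 Quantitative HTS format; Huh7 Rab9-luciferase reporter cells (1500/well) receive compound 2 h post-plating, incubate 24 h at 37 °C, then get luciferase reagent for 10 min before luminescence reading.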
# Numbers without * were called inactive; u = inconclusive; x = no result shown; [ ] = dose if it differs, or a comment. Calls come from the whole dose curve; as a rule, active = well fitted curve in the direction sought with a large enough effect; inconclusive = small, poorly fitted or top-dose-only effect, or another doubt; inactive = no such curve, though single readings can be large; an effect the other way counts as inactive or inconclusive. Potency is the fitted concentration of half-maximal effect.
SMILES,ELG1 genotox,NPC1 prom act,SMN2 splice enh,FLuc counter,Rab9 prom act
Cc1cnn(C(=S)NCCc2ccccc2)c1,15µM*,u,u,19µM*,u
CC(C)(C)C1CCc2c(sc(NC(=O)c3cccs3)c2C(=O)N2CCCCC2)C1 (stereo not given),-8%,0%,-2%,4%,12%
Cc1cc(C(=O)Nc2sc(C)c(C)c2C#N)no1,11µM*,24%,x,19µM*,8%
Cc1ccc(-c2nn[nH]n2)cc1Cl,2%,1%,x,17µM*,-5%
CCOc1nc(-c2ccccc2)ccc1-c1noc(-c2cccs2)n1,-1%,9%,1%,u,6%
COc1cccc(NC(=O)c2ccc(CN3CCOCC3)cc2)c1,8%,4µM*,u,11µM*,3.2µM*
Cc1nnc(SCc2nnc(-c3ccccc3Br)o2)n1-c1ccccc1,1%,-1%,-11%,-14%,-1%
CCn1c(SCc2ccc(C(=O)Nc3nccs3)cc2)nnc1-c1ccc(NC(C)=O)cc1,-3%,4%,9%,11µM*,5%
CC(C)OCCCNc1ncnc2c1cnn2-c1ccccc1,-1%,1.4µM*,-10%,4.3µM*,0.45µM*
Cc1nc(N2CCC(C)CC2)c2c(C)c(C(=O)Nc3ccc4c(c3)OCCO4)sc2n1,-7%,-8%,x,-10%,0%
COc1ccc(CNc2ccc(C(=O)O)cc2)cc1,4%,25%,1%,7.6µM*,23%
O=C(O)[C@@H](Br)[C@@H](Br)c1ccccc1[N+](=O)[O-],x,x,-6%[9.22 µM],x,x
O=C(c1ccc(-c2ccccc2)cc1)C1CCCN(Cc2ccncc2)C1 (stereo not given),u,4µM*,x,7.6µM*,1.3µM*
Cc1[nH]n(-c2cccc3ccccc23)c(=O)c1/C=N/c1sc2c(c1C#N)CCC2,-6%,u,-8%,-4%,0%
CS(=O)(=O)c1ccc(Cl)c(NC(=O)COC(=O)CNC(=O)c2sc3ccccc3c2Cl)c1,-4%,0%,x,15µM*,-1%
O=C(N/N=C/c1ccc(F)cc1)c1cccc(NC(=O)c2ccc(F)cc2)c1,-10%,23%,x,8.5µM*,u
COc1ccc(NC(=S)Nc2ccc3nccnc3c2)cc1,-7%,29%,-8%[1.84 µM],u,20%
Cc1nn(-c2ccc(F)cc2)c(Cl)c1/C=N/NC(=O)c1ccc(O)cc1,-3%,2%,9%,19µM*,0%
Cc1cccc(-n2cnc(C(=O)NC3CCCCCC3)c2)n1,u,2.5µM*,u,15µM*,3.5µM*
Clc1cncc(Cl)c1N/N=C/c1ccncc1,-9%,14%,-1%,u,-1%
CCc1ccc(C2=NN(S(C)(=O)=O)C(c3cccs3)C2)cc1 (stereo not given),3.3µM*,1µM*,10µM*,2.4µM*,1.6µM*
CCN(CC)c1ccc(N=Cc2cc(Br)ccc2O)cc1,-7%,-1%,-17%,9.5µM*,-6%
COc1ccc2c(c1)CCc1c(C(=O)NC3CCCCC3)noc1-2,u,1.4µM*,7.1µM*,1.3µM*,1.1µM*
Cc1ccccc1Cn1cc(NC(=O)c2cc(-c3ccc(Cl)cc3)on2)cn1,x,x,-3%,6%,x
COc1cc(C(C)=O)ccc1OCC(=O)OCC(=O)c1cc(C)n(CC2CCCO2)c1C (stereo not given),2%,0%,x,u,-5%
SMILES,ELG1 genotox,NPC1 prom act,SMN2 splice enh,FLuc counter,Rab9 prom act
COc1ccc2nc(NC(=O)c3ccccc3C(=O)O)sc2c1,2%,-2%,x,9.5µM*,0%[1.84 µM]
Cc1cccc(NC(=O)COc2ccc3oc4c(c3c2)CCCC4)n1,27%,16%,3%,u,-4%
CCOC(=O)N1CCC(NC(=O)Cn2c3c(c(-c4ccccc4Cl)cc2=O)CCC3)CC1,u,-1%,-37%,2%,-9%
Cc1cccc(-c2nc3c(C#N)c[nH]n3c2NC2CCCCC2)c1,x,x,x,0%,x
CSc1ncccc1C(=O)OCc1ccccc1F,16%,u,28%,15µM*,28%
O=C(c1cc2ncc(Br)cn2n1)N1CCN(C(=O)c2ccco2)CC1,-5%,-2%,15%,4%,-10%
NS(=O)(=O)c1ccc(N/N=C/c2cn(-c3ccccc3)nc2-c2cccs2)c([N+](=O)[O-])c1,-7%,-7%,-91%,-17%,-38%
COc1cc(-c2nnc(CSc3nnc(Nc4ccc(Oc5ccccc5)cc4)s3)o2)cc(OC)c1OC,-2%,15%,13%,9.5µM*,14%
O=C(O)c1cccc(NC(=S)N/N=C/c2cccc(O)c2)c1,-1%,14%,5%,2.1µM*,18%
COC(=O)c1nn(Cc2ccccc2)c(=O)c2ccccc12,0%,-1%,-6%,2%,-1%
CC(/C=N/NC(=O)c1ccncc1)=C\c1ccc(C(C)C)cc1,0%,28%,x,u,2.8µM*
COc1ccc(-c2nc3cnc(OC)nc3n(Cc3cccs3)c2=O)cc1,x,x,-4%,x,x
Cc1ccc(-n2c(=O)c3sccc3n(CC(=O)NCc3ccco3)c2=O)cc1F,u,-6%,-16%,4%,-2%
Cc1cc(C)n(CCCN2CCC(C(=O)Nc3cccc(-c4cccc(F)c4)c3)CC2)n1,-15%,-1%,x,0%,2%
Cc1ccc(COn2c(-c3ccc(Cl)cc3Cl)nc3ncccc32)cc1,-1%,-4%,-26%,0%,-5%
O=C(Oc1ccc(Cl)cc1)c1cc(-c2ccc3c(c2)OCCO3)on1,x,x,x,6µM*,x
Cc1cc(Cl)ccc1OCCCC(=O)NN,-1%,0%,2%,3%,0%
N/C(=N\OC(=O)/C=C/c1ccccc1)c1cccnc1,u,0%,2%,12µM*,11%
COc1cc(NC(=O)c2cccc(COCC(F)(F)C(F)F)c2)cc(OC)c1OC,-5%,-1%,-4%,-1%,-2%
COc1ccc(C[C@H]2CN3C(=NC[C@H]3Cc3ccccc3)N2CCNC(=O)CCC2CCCCC2)cc1,-9%,-1%,x,2%,2%
CCCCCc1nnc(NC(=O)C2=COCCO2)s1,u,2.8µM*,x,19µM*,2.2µM*
Cc1cc(C)nc(SCc2ccc(Cl)cc2)n1,7%,-1%,x,2%,-2%
COc1ccc(C(=O)/C=C/N2CCCCC2)cc1OC,19%,u,-2%,24µM*,23%
Cc1cc(C(=O)COC(=O)c2ccc(Br)o2)c(C)n1Cc1ccco1,u,26%,-5%,2.7µM*,3.2µM*
O=C(NCc1ccccc1)C(=O)NCC(c1ccco1)S(=O)(=O)c1ccccc1 (stereo not given),x,x,x,-2%,x
COC(=O)C(C)Oc1ccc2c(c1)O/C(=C\c1ccco1)C2=O (stereo not given),0%,-5%,x,3µM*,-8%
CCOc1ccccc1CNC(=O)C1CCN(C2=NS(=O)(=O)C(c3ccc(C)c(C)c3)=C2C)CC1,x,x,x,2%,x
Cc1nnc(Sc2c(-c3ccccc3)c3ccc(Cl)cc3[nH]c2=O)s1,-2%,3%,-22%,-2%,3%
CCOc1ccccc1NC(=O)NCc1ccccc1F,-3%,-4%,18%,u,-6%

# Compound activity deposited in PubChem BioAssay by National Center for Advancing Translational Sciences (NCATS).
